Over roughly 39,000 sequences, “fluorescence intensity (a.u.)” has its median near 4,300; the highest 2% begin near 39,000. Only a selection was taken, and the highest values are over-represented in it overall.
These sequences were tested against T1, OsSMF1 (Oryza sativa, UniProt Q6ZLB0 1-436) (assay: protein-binding microarray (RPBM); PBS, 2% BSA, 51.3 ng/ul salmon testes DNA, 50 uM zinc acetate, 200 nM TF, 25 C, 1 h; high values mean tight binding). Details: protein: recombinant; tags: N-terminal polyhistidine and DsRed monomer fusion (pET32a); chain copies: 2; label: CyDye5-dUTP incorporated in the synthesized complementary strand; 3' TTTTT single-stranded linker to array surface; dsDNA, one strand shown.
T1 sequence: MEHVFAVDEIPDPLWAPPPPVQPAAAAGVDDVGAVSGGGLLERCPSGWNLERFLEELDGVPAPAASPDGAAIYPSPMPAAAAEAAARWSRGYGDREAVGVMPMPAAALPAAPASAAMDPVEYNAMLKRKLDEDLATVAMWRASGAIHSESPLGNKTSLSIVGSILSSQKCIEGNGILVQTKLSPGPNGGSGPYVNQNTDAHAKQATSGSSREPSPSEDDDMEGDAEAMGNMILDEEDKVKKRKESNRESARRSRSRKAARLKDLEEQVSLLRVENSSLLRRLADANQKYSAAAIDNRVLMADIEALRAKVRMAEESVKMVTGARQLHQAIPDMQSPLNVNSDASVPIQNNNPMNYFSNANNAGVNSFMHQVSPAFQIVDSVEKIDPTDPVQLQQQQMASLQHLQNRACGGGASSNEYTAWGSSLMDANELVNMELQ
Procedure, shortened: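 The binding signal is fluorescence intensity per array feature (arbitrary units). Readings came from an Axon 4000B scanner after a washed, 2% BSA-blocked, double-stranded custom Agilent array had been incubated for 1 h at 25 °C with 200 nM protein and 50 µM zinc acetate. The protein was a Ni–NTA-purified transcription factor fused N-terminally to polyhistidine and DsRed, expressed in E. coli BL21-CodonPlus.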

Sequence | binding signal
TACAAGTATAAAACTTTAGATACGTGGGATTAACACGTCACGGAGTCACCTAGTGCAG | 6470 fluorescence intensity (a.u.)
GCTTCCCGCACGACACCTGTCCACACAAATCTTAGAGCAACGGAGTCACCTAGTGCAG | 41400 fluorescence intensity (a.u.)
CAAATGCCACCTAAGCGCCACGTCAACCCCATAGACTAGGCGGAGTCACCTAGTGCAG | 34200 fluorescence intensity (a.u.)
ATAAAGACCTAGTCAATGGAGTGCCACGTAGGCACCACGTCGGAGTCACCTAGTGCAG | 39000 fluorescence intensity (a.u.)
TGTACCTGAAACTATTGTTATGTCCAGGTCAGGAGCAGTGCGGAGTCACCTAGTGCAG | 3360 fluorescence intensity (a.u.)
GTGATATTCTGTCTTCCTGTGATATCAGCACTGTTTTATGCGGAGTCACCTAGTGCAG | 3450 fluorescence intensity (a.u.)
GTTCAATTCCTGCTGGATGCACGTGAACCGGAACGTTCCACGGAGTCACCTAGTGCAG | 52000 fluorescence intensity (a.u.)
GCCGAAACGCGAAGTGACAGTGACAAGGGAAGGACGGCCCCGGAGTCACCTAGTGCAG | 3220 fluorescence intensity (a.u.)
GTTGGAGATGCTCTGAGAAACGCATATGTGGATGGTCTTACGGAGTCACCTAGTGCAG | 48100 fluorescence intensity (a.u.)
GCGGAGGTCGACCTTGGCGAGGTCGTCCACGTCCGGGTGCCGGAGTCACCTAGTGCAG | 3340 fluorescence intensity (a.u.)
GAGGTGTACCACTAAGTGTGTACGTGTATAGTGGGGCGTGCGGAGTCACCTAGTGCAG | 7420 fluorescence intensity (a.u.)
TGATTAAAGTATTCTTATTTCTCTTTTGAGCAATATCTAACGGAGTCACCTAGTGCAG | 21900 fluorescence intensity (a.u.)
AAAGAACGCAGCCTTAGAAGGAGACAGCTCATGGAGCAAGCGGAGTCACCTAGTGCAG | 5000 fluorescence intensity (a.u.)
TAAAACAAGTCATAATAAAATAAATAGTAATTAAAATTCTCGGAGTCACCTAGTGCAG | 29200 fluorescence intensity (a.u.)
ACTTTTCCGTCACATCGTTTTAATTTCTTTAAACTTTTAACGGAGTCACCTAGTGCAG | 4680 fluorescence intensity (a.u.)
ATGTCAGGATGCCACGTCACACCCTTTCTTTCCCCTCCTCCGGAGTCACCTAGTGCAG | 45200 fluorescence intensity (a.u.)
AATAAGTGCAGTTGTGGGAATCCGTGTTGAACGTTTGACCCGGAGTCACCTAGTGCAG | 14300 fluorescence intensity (a.u.)
CAGCCATCCATCCCACCCACACGTCACCACCCGCGCATCCCGGAGTCACCTAGTGCAG | 20500 fluorescence intensity (a.u.)
TCTCCCCTCTCCTTCCTCCTCTCCTTTCCCCTCCTCTCTTCGGAGTCACCTAGTGCAG | 17100 fluorescence intensity (a.u.)
GCAATCTCATGATTCATGCAGCTTTGTAGCAATGTGTGCTCGGAGTCACCTAGTGCAG | 3140 fluorescence intensity (a.u.)
TGTGCTCAGCCTTAATTAATTAATCGAGCGAGTCATAAGCCGGAGTCACCTAGTGCAG | 3460 fluorescence intensity (a.u.)
CTATGGCTCATGAGCCAAAATTCAAAAGGCTAACGTTGGCCGGAGTCACCTAGTGCAG | 43400 fluorescence intensity (a.u.)

Sequence | binding signal
CACACTGAGTCAGCTGCCACGTCGGATAAAACCGGAGTCACGGAGTCACCTAGTGCAG | 10500 fluorescence intensity (a.u.)
TCCCACATTAAATTTACTCATTAGTTGTTAGGAATCGACACGGAGTCACCTAGTGCAG | 20600 fluorescence intensity (a.u.)
GACACAAACAAAATCGAGAAGATGGCATACCTACCATACACGGAGTCACCTAGTGCAG | 22800 fluorescence intensity (a.u.)
TCTTCCTCAAAGTAAAATAGAAGCTAGGGCTAAGAGCCCACGGAGTCACCTAGTGCAG | 65100 fluorescence intensity (a.u.)
AGTCTCTAACTAAACACCATATATCTCTATTAATTACTACCGGAGTCACCTAGTGCAG | 16000 fluorescence intensity (a.u.)
ACCTTCTAGACAAGGGTATGATGACATGTACCGATCCCAACGGAGTCACCTAGTGCAG | 6680 fluorescence intensity (a.u.)
GTTTGGAATTTTGGATAGAAATTCCGGGCGTGACACATCGCGGAGTCACCTAGTGCAG | 5880 fluorescence intensity (a.u.)
ACCGGGTCGCGCGCGTCGTTGAAACGTCACACCTAGCTAACGGAGTCACCTAGTGCAG | 4280 fluorescence intensity (a.u.)
GTGCCATCTAAGCGTCACGTCAAACACCACATACCAGGTCCGGAGTCACCTAGTGCAG | 3140 fluorescence intensity (a.u.)
ACAAATTATAAGTAACAAACTTTTGTGACGTATAGTAGCCCGGAGTCACCTAGTGCAG | 4440 fluorescence intensity (a.u.)
TGGCTATACTATTGAACTTGCTCTCGTGGGACCCACATACCGGAGTCACCTAGTGCAG | 3680 fluorescence intensity (a.u.)
GCCGATCCCCGAGGAGGGCGGCGACGTGGAAGGGGAGGGCCGGAGTCACCTAGTGCAG | 4090 fluorescence intensity (a.u.)
CCCAGCCCGGCGTCCCCTTCTCGGCTTCCTCCTCCACCATCGGAGTCACCTAGTGCAG | 4100 fluorescence intensity (a.u.)
TGGGTCCCTCCATGCTGAGTCAGCTTGTCAATCGGGTCAACGGAGTCACCTAGTGCAG | 21900 fluorescence intensity (a.u.)
TGACTGCTGGCTCACATCCAGTCATTGGCTTAGCTAGCTGCGGAGTCACCTAGTGCAG | 4160 fluorescence intensity (a.u.)
CAGGCCAGAACAACTGCTCGGCCCGATAGGAGGGCCTACTCGGAGTCACCTAGTGCAG | 55800 fluorescence intensity (a.u.)
CTCAAAACCACACCGTTAAATGTTTTACCCTACTCTCGTACGGAGTCACCTAGTGCAG | 39200 fluorescence intensity (a.u.)
GAGCAGGAGGAGCTGAGCGACTCCGAGTCGGGCGCCGAGTCGGAGTCACCTAGTGCAG | 40100 fluorescence intensity (a.u.)
TCTTGATGATGTGGAGTTTATGGAAACTATGTCTAGTGTTCGGAGTCACCTAGTGCAG | 7560 fluorescence intensity (a.u.)
CAGAATATTTTGTCAGTCACTCTTGATCACTCTAGCAACACGGAGTCACCTAGTGCAG | 3980 fluorescence intensity (a.u.)
AAGGTGAGGTTGGTCAACATTTGTCATCAAATTTTGATCACGGAGTCACCTAGTGCAG | 3400 fluorescence intensity (a.u.)
